Measured values taken from PubChem BioAssay.
The source made the active and inactive calls. Rule as the data show it: active = fold change permeability below about 0.7 or above about 1.3; inactive = in between.

Assay: compounds altering in vitro BBB leakiness – cell-based, FITC-avidin fluorescence, HTS, primary screen (AID 1963498); also: test concentration not given here
Conditions: brain endothelial barrier, actives lie on both sides

Compound | fold change permeability
O=C(O)C1(C(=O)O)CCC1.[NH2-].[NH2-].[Pt+2] | 0.8 (inactive)
CN1CCN(C(=O)c2ccc(-n3nc(-c4ccc(C(=O)O)cc4)cc3-c3cc(C(C)(C)C)cc(C(C)(C)C)c3)cc2)CC1 | 1 (inactive)
C[C@H](NC[C@H](O)CP(=O)(O)Cc1ccccc1)c1ccc(Cl)c(Cl)c1 | 1.1 (inactive)
O=C(c1cccc(-c2ccc(-c3cn(C(=O)N4CCCCC4c4ccccc4)nn3)cc2)c1)N1CCCCC1 (stereo unspecified) | 1.1 (inactive)
CC(C)(CO)Cc1cc(C(C)(C)C)c(O)c(C(C)(C)C)c1 | 1.1 (inactive)
S=C(Nc1ccccc1)Nc1nccs1 | 1.3 (active)
CN(C)CCCN1c2ccccc2CCc2ccc(Cl)cc21 | 1.1 (inactive)
NS(=O)(=O)c1cccc2c1c([N+](=O)[O-])cc1nc(O)c(O)nc12 | 0.9 (inactive)
N=c1c[n+](N2CCOCC2)[n-]o1 | 0.8 (inactive)
CCN(CC)CCNC(=O)c1cc(Cl)c(N)cc1OC | 0.9 (inactive)
Cc1nc2c([nH]1)c(=O)n(C)c(=O)n2Cc1ccco1 | 0.7 (active)
COc1cc(/C=C/C(=O)N2CCN(CC(=O)N3CCCC3)CC2)cc(OC)c1OC | 1 (inactive)
COc1ccccc1N1CCN(CCCCN2C(=O)c3ccccc3C2=O)CC1 | 0.9 (inactive)
O=Nc1c(-c2c(O)[nH]c3cc(Br)ccc23)[nH]c2ccccc12 | 1.2 (inactive)
CCc1ccc(OCC(=O)Nc2ccc(F)c([N+](=O)[O-])c2)cc1 | 1.1 (inactive)
Nc1ncnc2c1ncn2[C@@H]1O[C@H](COP(=O)(O)OP(=O)(O)OP(=O)(O)OP(=O)(O)OC[C@@H]2O[C@H](n3cnc4c(N)ncnc43)C(O)[C@@H]2O)[C@H](O)C1O (stereo partly specified) | 1 (inactive)
